The source of these data is PubChem BioAssay (Tox21).

Inconclusive results are not listed. Values without a mark were called inactive. Calls follow the shape of the full dose curve. Positions of bridges follow the written chain, without caps; N, C: chain ends. Non-standard residues stand in square brackets, D forms with d. Residues, ends and D or L forms follow the SMILES beside them. hArg = N=C(N)NCCCC[C@H](N)C(=O)O; Mpa = O=C(O)CCS
% is scaled to controls: 0 for no effect and ±100 for the full control effect.

Sequence of Thyrotropin receptor (Homo sapiens) (P16473 whole entry, looked up): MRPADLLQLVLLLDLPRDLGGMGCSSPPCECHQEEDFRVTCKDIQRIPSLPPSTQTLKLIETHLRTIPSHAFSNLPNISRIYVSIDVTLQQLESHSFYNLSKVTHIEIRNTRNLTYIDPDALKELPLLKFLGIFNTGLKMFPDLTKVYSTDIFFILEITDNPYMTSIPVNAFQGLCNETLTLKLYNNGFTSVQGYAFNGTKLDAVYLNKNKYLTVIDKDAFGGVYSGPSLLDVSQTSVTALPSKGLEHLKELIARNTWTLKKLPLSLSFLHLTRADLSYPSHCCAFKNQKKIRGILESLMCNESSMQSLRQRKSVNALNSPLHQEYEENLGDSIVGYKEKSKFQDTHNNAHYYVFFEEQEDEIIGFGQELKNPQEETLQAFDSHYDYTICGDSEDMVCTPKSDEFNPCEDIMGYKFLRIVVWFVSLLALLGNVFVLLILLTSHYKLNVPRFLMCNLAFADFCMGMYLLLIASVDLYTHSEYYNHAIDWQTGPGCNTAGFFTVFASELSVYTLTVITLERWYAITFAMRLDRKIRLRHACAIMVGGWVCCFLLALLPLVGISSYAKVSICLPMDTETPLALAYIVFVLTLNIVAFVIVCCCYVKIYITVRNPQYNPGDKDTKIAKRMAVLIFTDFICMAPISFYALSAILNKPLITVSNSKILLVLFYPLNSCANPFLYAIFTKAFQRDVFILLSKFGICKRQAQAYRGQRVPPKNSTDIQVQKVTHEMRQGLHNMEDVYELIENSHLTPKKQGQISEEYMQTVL

In this test the target is Thyrotropin receptor (Homo sapiens) (UniProt P16473). Description: qHTS assay to identify small molecule antagonists of the thyroid stimulating hormone receptor (TSHR) signaling pathway (AID 1259385). Also: nearly all actives have a fitted effect of over 20% in size. The note with it: TSHR-HEK293 cAMP HTRF, TSH-stimulated antagonist mode; series mostly up to 92.4 µM; activity change, negative = inhibition: at the top concentration. An excerpt:
U.S. Tox21 Program National Center for Advancing Translational Sciences [NCATS] NIH Chemical Genomics Center [NCGC] U.S. Environmental Protection Agency [EPA] National Institutes of Environmental Health Sciences [NIEHS] National Toxicology Program [NTP] U.S. Food and Drug Administration [FDA] Tox21 Assay Overview: TSHR is the receptor for thyrotropin (thyroid stimulating hormone or TSH), a member of the glycoprotein hormone family. TSH is released by the anterior pituitary gland and is the main regulator of thyroid gland growth and development. Upon binding circulating thyrotropin, a G-protein signal cascade activates adenylyl cyclase and […] cAMP concentration is increased. cAMP is a key second messenger involved extensively in cellular signal transduction pathways associated with the majority of G-protein coupled receptors (GPCRs). The activation of these GPCRs by neurotransmitters, lipids, nucleotides, peptides and hormones results in the activation or the inhibition of plasma membrane-bound adenylate cyclase through heterotrimeric G-proteins. A cell-based TSHR assay can be used to screen chemical compounds that modulate TSHR either in agonist or antagonist mode.
Tox21 Assay Protocol Summary: TSHR-Hek293 cells were dispensed at 800 cells/4uL/well in 1536-well white plates using a Multidrop dispenser. After the assay plates were incubated at a 37C/5% CO2 incubator for 18 hrs, 23 nL of compounds dissolved in DMSO, positive controls or DMSO only was transferred to the assay plate by a pin tool, followed by 1 ul medium containing Ro20-1724. For the antagonist mode screening, 1 uL of TSH was added on the top of the cell/compound mixtures to achieve a final agonist concentration of 1.5 ng/mL. After 30 min of incubation at room temperature, 2.5 ul/well of cAMP-d2 and 2.5 ul/well of anti-cAMP-cryptate were added respectively into the assay plates using a Flying Reagent Dispenser. The plates were incubated at room temperature for 1 hr. The fluorescence intensity in the plates was measured using an Envision plate reader. Each test compound was measured at 15 concentrations and in triplicates.
Regarding `C=Cc1ccc(C(C)(C)C)cc1`, the “activity change, negative = inhibition” value was 0.386%.
Then `CCNC(=O)NCc1cccc(Cl)c1`, with -3.53% [at 42.5 µM].
Then `C/C(=C1\CCOC(=O)S1)N(C=O)Cc1cnc(C)nc1N`, with 8.79% [at 42.5 µM]; and `Cc1cc(-c2ccccc2)nnc1NCCN1CCOCC1`, with -0.522% [at 42.5 µM]; and `CC(=O)CC(=O)Nc1ccc(C)cc1C`, with -0.482%.
Then `CCCC(=O)OC/C=C(\C)CCC=C(C)C`, with 0.431%; and `COc1ccc2c(c1)c1c3n2CCN(C)C3=NCC1`, with 1.87% [at 42.5 µM].
Take `O=C(Cn1ccnc1[N+](=O)[O-])NCc1ccccc1`: the “activity change, negative = inhibition” value is 2.15% [at 42.5 µM].
In the case of `CCCCSCCCC`, the “activity change, negative = inhibition” value was 0.875%.
Then `O=S(=O)(O)c1ccc2c(N=Nc3ccc(S(=O)(=O)O)c4ccccc34)c(O)c(S(=O)(=O)O)cc2c1`, with -3.96% [at 8.39 µM]; and `C=CCSSCCC`, with -2.02%; and `CC(C)NC(=O)c1ccc(C=O)cc1`, with 2.7% [at 42.5 µM].
Regarding `CC(=O)CCC1=C(C)CCCC1(C)C`, the “activity change, negative = inhibition” value is 1.59%.
In the case of `O=C1c2ccccc2C(=O)c2cc(Cl)ccc21` it was -1.43% [at 8.39 µM]; in that of `OC1OCCOC1O` (stereo not given), 1.95%; in that of `CC(=O)C1C(=O)C=C(C)OC1=O` (stereo not given), 0.263%.
In the case of `C=C(C)C1CC=C(C)C(=O)C1` (stereo not given) it was -2.95%.
In the case of `CC1CC(=O)CC(C)(C)C1` (stereo not given) it was 2.41%; in that of `NCCOCCN`, 0.533%; in that of `Cc1ccc(C(=O)O)cc1[N+](=O)[O-]`, 1.72%.
Consider `CCC/C=C(\C=O)CC`, for which the “activity change, negative = inhibition” value is -1.57%.
Then `OCC1(CO)COCOC1`, with -0.367%; and `CC(O)CC(C)O` (stereo not given), with -2.81%; and `COc1nc(N)nc2nc[nH]c12`, with -5.31%.
In the case of `C=CCCCCCCCCC(=O)OCCCC` it was 2.59%; in that of `CC(=O)OCC(=O)Nc1cc(C#N)cc(NC(=O)COC(C)=O)c1Cl`, 0.318% [at 42.5 µM].
As to `OCC1CCC(CO)CC1` (stereo not given), the “activity change, negative = inhibition” value was 2.69%.
For the molecule `COC(=O)CCCCC(CCSS/C(CCO)=C(\C)N(C=O)Cc1cnc(C)nc1N)SC(C)=O` (stereo not given), the “activity change, negative = inhibition” value was 6.32% [at 42.5 µM].
In the case of `NC(=O)[C@@H]1CSSCCC(=O)N[C@@H](CCCCN=C(N)N)C(=O)NCC(=O)N[C@@H](CC(=O)O)C(=O)N[C@@H](Cc2c[nH]c3ccccc23)C(=O)N2CCC[C@H]2C(=O)N1` ([Mpa][hArg]GDWPC-NH2; disulfide 1-7) it was 0.3% [at 42.5 µM]; in that of `CCCc1ccc(O)cc1`, 1.68%.
In the case of `CC(=O)O[C@@H]1CC2CCC1(C)C2(C)C` (stereo not given in full) it was -1.83%.
In the case of `CC(C)=CCC/C(C)=C/COC=O`, the “activity change, negative = inhibition” value was -0.61%.
Turning to `C[C@H]1[C@@H](c2ccccc2)NC(=O)N1C`, the “activity change, negative = inhibition” value was -3.43%.
Consider `NCC1(Cc2noc(=O)[nH]2)CCCCC1`, for which the “activity change, negative = inhibition” value was 0.0275%.
In the case of `COC(=O)/C=C\C(=O)O`, the “activity change, negative = inhibition” value is -0.463%.
As to `CCc1occc(=O)c1O`, the “activity change, negative = inhibition” value was 0.322%.
Consider `CCCCCc1cccc(=O)o1`, for which the “activity change, negative = inhibition” value was -0.376%.
Then `CC(O)COC(C)(C)C` (stereo not given), with 1.86%.
Then `COC(=O)CCCCC(=O)O`, with 1.87%; and `CC(C)OC(=O)OCOP(=O)(CO[C@H](C)Cn1cnc2c(N)ncnc21)OCOC(=O)OC(C)C`, with -0.753% [at 42.5 µM].
